Assay outcomes as filed in PubChem BioAssay.
ELG1 genotox: genotoxicity induction in ELG1-luciferase HEK293T cells. HEK293T ELG1-luciferase reporter, luminescence, 16 h. Potency, µM (series often up to 46 µM), most hits filed as activators. 330,000 compounds, 1.3% hits; further: nearly all actives have a fitted effect of over 60% in size
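Reporter readout depends on ELG1 protein level, which increases with genetic stress. After 16 hr compound exposure at 37 °C, luciferase activity was quantified using ONE-Glo.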
FLuc modulator: firefly luciferase modulation, counter-screen for miR-21 project | P08659 | purified FLuc, Km substrates, luminescence inhibition | Potency, µM (doses to about 57.5 µM), most hits filed as inhibitors | 360,000 compounds, 6.9% hits | AID 588342; further: nearly all actives have a fitted effect of over 55% in size
Target sequence (P08659 whole entry, looked up): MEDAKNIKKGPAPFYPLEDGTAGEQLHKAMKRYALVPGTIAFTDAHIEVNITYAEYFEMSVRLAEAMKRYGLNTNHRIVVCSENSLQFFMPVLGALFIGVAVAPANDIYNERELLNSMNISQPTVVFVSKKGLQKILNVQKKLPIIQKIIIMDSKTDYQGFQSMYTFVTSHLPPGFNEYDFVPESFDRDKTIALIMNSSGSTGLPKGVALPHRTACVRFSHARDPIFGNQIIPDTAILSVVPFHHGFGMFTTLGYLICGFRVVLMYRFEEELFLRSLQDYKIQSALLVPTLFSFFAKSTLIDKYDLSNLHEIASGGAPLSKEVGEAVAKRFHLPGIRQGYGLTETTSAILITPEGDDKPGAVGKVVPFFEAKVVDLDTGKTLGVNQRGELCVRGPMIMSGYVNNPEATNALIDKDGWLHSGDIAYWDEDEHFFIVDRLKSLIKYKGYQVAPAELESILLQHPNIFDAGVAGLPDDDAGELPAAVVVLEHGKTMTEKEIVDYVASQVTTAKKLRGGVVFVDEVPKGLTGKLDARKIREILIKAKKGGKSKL
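Biochemical qHTS of compounds, final roughly 60 µM downward over six points, against 10 nM purified firefly luciferase using Km concentrations of substrates (10 uM D-luciferin, 10 uM ATP) in Tris acetate pH 7.5 buffer; luminescence output.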
SMN2 splice enh: SMN2 splice variant enhancement. HEK293 SMN2-luciferase splicing reporter, luminescence, 30-36 h. Potency, µM (top dose mostly 46.1 µM), actives largely listed as activators. 210,000 compounds, 2.8% hits. AID 1458; further: nearly all actives have a fitted effect of over 55% in size
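HEK293 cells carry an SMN2 […]–luciferase reporter in which exon 7 inclusion puts luciferase in frame. Cells were plated 10-12 h before compound addition, then incubated 30-36 h at 37C. ONE-Glo luminescence was read; sodium butyrate at 4.5 mM final served as control.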
Rab9 promoter act: activates the Rab9 promoter; Huh7 Rab9 promoter-luciferase reporter, luminescence, 24 h; Potency, µM (top dose mostly 9.22 µM), most hits filed as activators; 320,000 compounds, 2.8% hits; further: nearly all actives have a fitted effect of over 60% in size
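Rab9 promoter-driven luciferase in stably transfected Huh7 cells; 1500 cells/well rested 2 h, exposed to compound in DMSO for 24 h at 37 °C, 5% CO2. Luminescence read 10 min after adding luciferase reagent at ambient temperature.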
NPC1 promoter act: activators of NPC1 promoter; Huh7 NPC1 promoter luciferase reporter, 24 h; Potency, µM (highest dose often 9.22 µM), usual class: activators; 320,000 compounds, 2.4% hits; further: nearly all actives have a fitted effect of over 60% in size
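Luminescence read-out of NPC1 promoter-driven luciferase in stably transfected Huh7 cells; compounds delivered in DMSO and left 24 h at 37C, 5% CO2, qHTS titration format.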
Luc counter: Kinase-Glo luciferase inhibition (counter-screen) | Kinase-Glo luciferase, ATP luminescence, 8 min | Potency, µM (highest dose often 38.3 µM), actives largely listed as inhibitors | 200,000 compounds, 0.28% hits | AID 1379; further: nearly all actives have a fitted effect of over 60% in size
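Compound is pinned into ATP-containing buffer (10 uM ATP, imidazole pH 7.2, 7 mM MgCl2). Kinase-Glo luciferase reagent is then added. Light output is recorded following an 8-min room-temperature incubation.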
Large screens that a line does not name were inactive. Hits are enriched below; roughly 7.4% of the tested compounds scored in any of these assays. The call rests on the fitted dose curve; in most records, active means well fitted curve in the direction sought with a large enough effect; inconclusive means small, poorly fitted or top-dose-only effect, or another doubt; inactive means no such curve, though single readings can be large; an effect the other way counts as inactive or inconclusive.

O=C(Nc1ccc(C(=O)N2CCN(c3ccc(Cl)cc3)CC2)cc1)c1nsc2ccccc12	FLuc modulator 1.07µM (no result: ELG1 genotox, SMN2 splice enh, Rab9 promoter act, NPC1 promoter act, Luc counter)
CCOc1ccc(C(=O)n2cc(C(=O)OC)c3ccccc32)cc1	none (no result: SMN2 splice enh, Luc counter)
N#C/C(=C/c1ccc2c(c1)OCO2)C(=O)Nc1ccc(O)cc1	ELG1 genotox inconclusive, FLuc modulator inconclusive
COc1c(-c2ccc([N+](=O)[O-])cc2[N+](=O)[O-])c(=O)n(C)c(=O)n1C	FLuc modulator inconclusive (no result: SMN2 splice enh, Luc counter)
O=C(O)CCCCCCCCCCCc1ccccc1	FLuc modulator inconclusive
O=C(c1ccccc1)c1c[nH]c(C(=O)NCCCn2ccnc2)c1	none
CCOC(=O)c1cn[nH]c1NC(=S)Nc1ccc(Cl)cc1	ELG1 genotox inconclusive, FLuc modulator 0.379µM, Rab9 promoter act 0.316µM, NPC1 promoter act 0.316µM (no result: SMN2 splice enh, Luc counter)
Clc1c(-c2ccccc2)nc2ccccn12	ELG1 genotox inconclusive, FLuc modulator 12µM, Rab9 promoter act 2.51µM, NPC1 promoter act 3.98µM (no result: SMN2 splice enh, Luc counter)
CCc1cccc(C)c1NC(=O)CN(C)Cc1ccccc1F	none
CCOC(=O)C1CCCN(C(=O)c2cc(-c3ccccc3)on2)C1 (stereo not drawn)	ELG1 genotox inconclusive, SMN2 splice enh 22.4µM, Rab9 promoter act 3.98µM, NPC1 promoter act inconclusive
Cc1cc(OCC(=O)Nc2ccc3c(c2)OCCO3)cc(C)c1Cl	FLuc modulator inconclusive
CC(=O)N1CCc2cc(S(=O)(=O)NC(CC(C)C)C(=O)NCCc3ccc(C)cc3)ccc21 (stereo not drawn)	none (no result: ELG1 genotox, Rab9 promoter act, NPC1 promoter act, Luc counter)
CN(C)c1ccc(C#Cc2ccc3cc(CCO)oc(=O)c3c2)cc1	FLuc modulator 1.35µM, Rab9 promoter act inconclusive, NPC1 promoter act 3.98µM (no result: SMN2 splice enh, Luc counter)
CC(C)N(C(=O)CSc1nnc(NC(=O)c2ccco2)s1)C(C)C	none
CCOC(=O)c1cccc(NC(=O)c2cccs2)c1	ELG1 genotox inconclusive, FLuc modulator 21.3µM
O=C1/C(=C/c2ccc(Br)cc2)Oc2cc(O)ccc21	FLuc modulator 3.8µM, Rab9 promoter act inconclusive (no result: SMN2 splice enh, Luc counter)
Cn1c(=O)oc2cc(S(=O)(=O)N3CCCC(C(=O)NCc4ccc(F)cc4)C3)ccc21 (stereo not drawn)	none (no result: ELG1 genotox, Rab9 promoter act, NPC1 promoter act, Luc counter)
COc1cccc(N2CCN(CC(=O)NC(=O)NC3CCCCC3)CC2)c1	none (no result: SMN2 splice enh, Luc counter)
O=C(CSc1ccc(-c2ccc(F)cc2)nn1)N1CCCCC1	FLuc modulator inconclusive
C/C(=N\NC(=O)c1ccccc1NC(=O)c1ccc(Cl)cc1)c1ccncc1	FLuc modulator 0.027µM, Rab9 promoter act inconclusive, NPC1 promoter act inconclusive, Luc counter 1.3µM
COCCn1c(C)cc(/C=C2/NC(=O)N(c3ccc(Cl)cc3)C2=O)c1C	none
Cc1ccccc1C1CC(=O)Oc2cc(C)c(Cl)c(C)c21 (stereo not drawn)	none (no result: ELG1 genotox, FLuc modulator, SMN2 splice enh, Rab9 promoter act, NPC1 promoter act)
CSc1cccc(NC(=O)/C=C/c2ccco2)c1	ELG1 genotox inconclusive, FLuc modulator 19µM, Rab9 promoter act inconclusive
Cc1cc(N2CCN(C)CC2)nc2ccc(NC(=O)c3ccc4c(c3)OCO4)cc12	FLuc modulator 13.5µM, Rab9 promoter act inconclusive (no result: SMN2 splice enh)
CCn1nc(C)cc1C(=O)OCC(=O)c1ccc(Cl)cc1	FLuc modulator inconclusive (no result: SMN2 splice enh, Luc counter)
Nc1c(Cl)ncnc1N/N=C/c1ccccn1	ELG1 genotox 4.1µM, FLuc modulator inconclusive
Cc1ccc(OC(=O)c2ccc([N+](=O)[O-])cc2Cl)cn1	FLuc modulator 12µM (no result: SMN2 splice enh, Luc counter)
O=C(CSc1nnnn1C1CCCC1)c1ccc2c(c1)OCCO2	FLuc modulator 0.757µM, Rab9 promoter act 0.631µM, NPC1 promoter act 1.12µM
Cc1ccc(Cl)cc1N1CCN(CCCNc2ncnc3onc(-c4ccc(F)cc4)c23)CC1	none (no result: ELG1 genotox, SMN2 splice enh, Rab9 promoter act, NPC1 promoter act, Luc counter)
COc1ccc(/C=C2\Oc3cc(OCC(=O)N4CCC[C@H]4C(=O)O)ccc3C2=O)cc1OC	FLuc modulator 1.3µM (no result: SMN2 splice enh, Luc counter)
COc1ccc(C2c3ccc(O)cc3Oc3ncn4nc(-c5ccco5)nc4c32)cc1OC (stereo not drawn)	none (no result: SMN2 splice enh, Luc counter)
O=C(c1cc(-c2ccc(Cl)cc2)on1)N1CCCCCC1	ELG1 genotox 4.61µM, FLuc modulator 1.9µM, Rab9 promoter act 1.12µM, NPC1 promoter act 0.794µM (no result: SMN2 splice enh, Luc counter)
CC(=O)c1ccc(N2C(=O)N(Cc3ccc(F)cc3)c3ccccc3S2(=O)=O)cc1	none (no result: ELG1 genotox, SMN2 splice enh, Rab9 promoter act, NPC1 promoter act, Luc counter)
O=C(Nc1cc2c(cc1C(=O)O)OCCCO2)c1ccc(F)cc1F	ELG1 genotox inconclusive, FLuc modulator 21µM (no result: SMN2 splice enh, Luc counter)
COc1ccc(/C=C2\N=C(C)OC2=O)cc1OC(C)=O	none (no result: SMN2 splice enh, Luc counter)
